Each structure is given as a SMILES string. In all, about 410,000 compounds went through this assay and about 820 (0.2%) were called active. Entries that show only a call come without a potency. Not shown: some 2% with an inconclusive outcome. Calls follow the shape of the dose curve; as a rule, active = well fitted activation curve with a large enough effect; inconclusive = small, poorly fitted or top-dose-only effect; inactive = flat fitted curve, though single readings scatter; cell line not stated here. Many of the other results were omitted from the sample, so actives are more common in it than they were.
Potency is read from the fitted curve at half-maximal effect.

This assay in a line: A Quantitative High throughput Screen to Identify Chemical Modulators of PINK1 Expression. Also: nearly all actives have a fitted effect of over 65% in size. To be noted: PINK1 immunofluorescence, high-content cytometry, 24 h; series mostly up to 76.6 µM. An excerpt: The overall goal of this project is to develop new tools for understanding and treating the mitochondrial basis for neurodegenerative disease such as Parkinson's disease (PD). The PINK1 campaign was developed from recent data pointing towards mitochondrial dysfunction as a major contributor to dopaminergic neuron loss. The discovery of PINK1/Parkin mediated mitophagy has highlighted the potential for mitochondrial quality control as a novel target for therapeutic intervention. […] A second aim of this project is the development of chemical probes to study the mechanics of mitochondrial quality control. As the PINK1/Parkin mitophagy pathway is a relative recent discovery, no specific chemical probes are available that modulate the process. Presently, only crude tools that cause nonspecific mitochondrial damage are available. To advance the understanding of mitophagy, specific, well characterized chemicals that target various steps of mitophagy regulation need to be developed. New chemical probes may have the ability to dynamically manipulate mitophagy in model organisms such as rodents and zebrafish, advancing our understanding of the process in development and disease. This HTS campaign seeks to discover an activator of PINK1 expression by modulation at the level of post-translational processing.
The PINK1 assay determines the amount and localization of PINK1 protein in a cell using a combination of immunofluorescence and cell staining. The goal of the assay is to determine small molecules that can increase the expression of Pink1 on or inside the cell's mitochondria (ideally without mitochondrial depolarization) using a stable cell line. Since PINK1 protein is rapidly degraded in un-perturbed cells, compounds that induce the enhancement of PINK1 protein expression are identified by determining PINK1 immunofluorescence in conjunction with a mitochondrial, cell, and nuclear marker post fixation. To facilitate rapid high content screening, the primary assay is run in a decision-based HTS mode where compound titration data collected by laser-scanning microplate cytometers is processed and only promising compound series are passed off for high content drill down.
1 Add cells to black, clear-bottom, low-base 1536-well plates 6 uL (250 cells/well)
2 Incubate in TC incubator (12 hours)
3 Pin compounds or DMSO controls 23 nL (5 concentrations per compound set)
4 Dispense CCCP to control columns
5 Incubate in TC incubator 24 hours
6 Aspirate media and fix cells (5 uL of fixative containing nuclear dye)
7 Incubate 15 minutes at RT
8 Wash in PBSTween (12 uL/well)
9 Wash in PBSTriton (12 uL/well)
10 Aspirate wash and add Blocking buffer (4 uL/well)
12 Aspirate block and add primary antibodies 3.5 (uL/well)
13 Incubate 12 hours at 10 degrees C
14 Wash in PBSTween-20 two times (12 uL/well)
15 Aspirate wash and add secondary antibodies (12 uL/well)
17 Wash in PBSTween (12 uL/well)
18 Wash in PBSTween with cell stain (12 uL/well)
19 Read plates on Acumen EX3 and determine Wells2Cells coordinates
As for `CCOc1ccc(-c2cc(C)[n+](CCN(CC)CC)c(-c3ccc(OCC)cc3)c2)cc1`, the Potency was 15.8 µM (active).

Turning to `N#Cc1c(Cl)c(Cl)c(Cl)c(C#N)c1Cl`, the Potency entry is “inactive”.

For the compound `COc1cccc(-c2ccc(O)c(CNC3CN4CCC3CC4)c2)n1` (centres undefined), the Potency result is “inactive”.

Regarding `CCc1nc2ccccc2c(=O)n1-c1cccc(OC)c1`, the Potency entry was “inactive”.

With `COc1cccc(N2C(=O)NC(=O)/C(=C\c3cn(C)c4ccccc34)C2=O)c1`, the Potency was 39.8 µM (active).

Take `Cn1cc(/C=C/c2nc3ccccc3c(=O)n2-c2ccccc2)c2ccccc21`: the Potency entry is “inactive”.

In the case of `c1ccc(CN2CC[C@@]3(CCCNC3)C2)cc1`, the Potency result was “inactive”.

Take `COc1cc([C@@H]2c3cc4c(cc3[C@H](OC(C)=O)[C@H]3COC(=O)[C@H]23)OCO4)cc(OC)c1OC`: the Potency result was “inactive”.

With `c1ccc(N2CC[C@@]3(CCCNC3)C2)nc1`, the Potency entry is “inactive”.

(Values after PubChem BioAssay AID624263 (National Center for Advancing Translational Sciences (NCATS), 2012).)
